# Reference: paper PMC8384837, “Expanding the binding specificity for RNA recognition by a PUF domain”
# Legend:
# Assay in all cases: yeast three-hybrid, YBZ-1, SC-Leu-His + 0.5 mM 3-AT, 4 days
# Details in all cases: tags: N-Gal4 AD-HA kept; label: inside an RPR1-promoter hybrid RNA with tandem MS2 sites; ssRNA
# [1] = target: PUM1 PUF domain R3-GYV (Homo sapiens, UniProt Q14671 828-1176, C935G;R936Y;Q939V)
# Summary of the method: (§1)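 The interaction score is the log change in how often each variant appears, from input to selection. Frequencies came from PCR-amplified, Illumina-sequenced repeat regions of Pumilio-1 PUF domain libraries grown in strain YBZ-1 (LexA–MS2 coat fusion, HIS3 reporter) alongside matching RNA elements. Input plates were SC-Leu and selection plates were SC-Leu-His + 0.5 mM 3-AT, each for four days, and the log2 calculation used a pseudocount of 1 where a variant was absent.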
# [2] = target: T1, PUM1 PUF domain R6-MFS (Homo sapiens, UniProt Q14671 828-1176, N1043M;Y1044F;Q1047S)
# T1 sequence: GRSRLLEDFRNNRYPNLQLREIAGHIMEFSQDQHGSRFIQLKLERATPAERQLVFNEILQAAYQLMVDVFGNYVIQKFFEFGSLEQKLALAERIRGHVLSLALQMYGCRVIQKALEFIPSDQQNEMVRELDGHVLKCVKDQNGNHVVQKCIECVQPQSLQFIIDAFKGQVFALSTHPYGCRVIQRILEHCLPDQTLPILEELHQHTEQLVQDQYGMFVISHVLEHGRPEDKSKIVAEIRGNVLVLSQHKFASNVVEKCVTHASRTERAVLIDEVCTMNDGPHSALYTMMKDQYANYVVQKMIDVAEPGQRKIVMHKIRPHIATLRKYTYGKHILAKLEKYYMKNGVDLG
# Summary of the method: as §1
# [3] = target: PUM1 PUF domain R8-HYR (Homo sapiens, UniProt Q14671 828-1176, N1122H;Q1126R)
# Summary of the method: as §1
# [4] = target: PUM1 PUF domain R8-KWV (Homo sapiens, UniProt Q14671 828-1176, N1122K;Y1123W;Q1126V)
# Summary of the method: as §1
# [5] = target: PUM1 PUF domain R4-APN (Homo sapiens, UniProt Q14671 828-1176, N971A;H972P;Q975N)
# Summary of the method: as §1
# [6] = target: PUM1 PUF domain R5-RPC (Homo sapiens, UniProt Q14671 828-1176, C1007R;R1008P;Q1011C)
# Summary of the method: as §1
# [7] = target: PUM1 PUF domain R1-KMR (Homo sapiens, UniProt Q14671 828-1176, S863K;R864M;Q867R)
# Summary of the method: as §1
# [8] = target: PUM1 PUF domain R4-WFS (Homo sapiens, UniProt Q14671 828-1176, N971W;H972F;Q975S)
# Summary of the method: as §1
# [9] = target: PUM1 PUF domain R4-GNH (Homo sapiens, UniProt Q14671 828-1176, N971G;H972N;Q975H)
# Summary of the method: as §1
# [10] = target: PUM1 PUF domain R7-RCK (Homo sapiens, UniProt Q14671 828-1176, S1079R;N1080C;E1083K)
# Summary of the method: as §1
sequence,measurement,setting,value
GGCUAGAACUAGUGGAUCCCCCGGCGCCCGGCGGCUCGAGCCCGGGUAAGUGUAAAUAGUCUGCAUGCCGCCGGGCGCCAUGCCUGCAGGUCGACUCUAGAAAACAUG,binding signal,[1],3.26 log2 enrichment (interaction score)
same,binding signal,[2],3 log2 enrichment (interaction score)
same,binding signal,[3],2.29 log2 enrichment (interaction score)
same,binding signal,[4],5.94 log2 enrichment (interaction score)
same,binding signal,[5],4.29 log2 enrichment (interaction score)
GGCUAGAACUAGUGGAUCCCCCGGCGCCCGGCGGCUCGAGCCCGGGUAAGUGUCAAUAGUCUGCAUGCCGCCGGGCGCCAUGCCUGCAGGUCGACUCUAGAAAACAUG,binding signal,[6],1.49 log2 enrichment (interaction score)
GGCUAGAACUAGUGGAUCCCCCGGCGCCCGGCGGCUCGAGCCCGGGUAAGUGUUAAUAGUCUGCAUGCCGCCGGGCGCCAUGCCUGCAGGUCGACUCUAGAAAACAUG,binding signal,[6],2.17 log2 enrichment (interaction score)
GGCUAGAACUAGUGGAUCCCCCGGCGCCCGGCGGCUCGAGCCCGGGUAAGUGUAAAUUGUCUGCAUGCCGCCGGGCGCCAUGCCUGCAGGUCGACUCUAGAAAACAUG,binding signal,[7],6.29 log2 enrichment (interaction score)
GGCUAGAACUAGUGGAUCCCCCGGCGCCCGGCGGCUCGAGCCCGGGUAAGUGUAUAUAGUCUGCAUGCCGCCGGGCGCCAUGCCUGCAGGUCGACUCUAGAAAACAUG,binding signal,[8],3.06 log2 enrichment (interaction score)
same,binding signal,[9],3.07 log2 enrichment (interaction score)
GGCUAGAACUAGUGGAUCCCCCGGCGCCCGGCGGCUCGAGCCCGGGUAAGCGUAAAUAGUCUGCAUGCCGCCGGGCGCCAUGCCUGCAGGUCGACUCUAGAAAACAUG,binding signal,[4],5.88 log2 enrichment (interaction score)
GGCUAGAACUAGUGGAUCCCCCGGCGCCCGGCGGCUCGAGCCCGGGUAAGUGUACAUAGUCUGCAUGCCGCCGGGCGCCAUGCCUGCAGGUCGACUCUAGAAAACAUG,binding signal,[5],1.7 log2 enrichment (interaction score)
GGCUAGAACUAGUGGAUCCCCCGGCGCCCGGCGGCUCGAGCCCGGGUAAGUCUAAAUAGUCUGCAUGCCGCCGGGCGCCAUGCCUGCAGGUCGACUCUAGAAAACAUG,binding signal,[10],4.15 log2 enrichment (interaction score)
GGCUAGAACUAGUGGAUCCCCCGGCGCCCGGCGGCUCGAGCCCGGGUAAGUAUAAAUAGUCUGCAUGCCGCCGGGCGCCAUGCCUGCAGGUCGACUCUAGAAAACAUG,binding signal,[10],2.31 log2 enrichment (interaction score)
